Measured values reported in PubChem BioAssay.
The source made the active and inactive calls.

How the values were obtained:
[1] = test system: PRMT1 (protein arginine N-methyltransferase 1); assay: small molecules binding arginine methyltransferase PRMT1 – biochemical, small-molecule microarray, 635 nm fluorescence, primary screen (AID 1088); conditions: higher = more signal;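 note: binding of Prmt1 protein to compounds spotted on small-molecule microarray slides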
[2] = growth effects on S. cerevisiae YJM789 – YJM789 clinical isolate, OD600, 24 h, basal, primary screen (AID 1089); conditions: higher = more signal, called active from +8 up or from −8 down;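 note: growth of clinical yeast isolate S. cerevisiae YJM 789 seeded 1000 cells per well; test concentration not given here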
[3] = S. pombe growth modifiers, basal conditions – strain 972, OD600, 24 h, no modulator, primary screen (AID 1090);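 note: basal condition with compound alone and no growth modifier present; test concentration not given here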; conditions: S. pombe 972 growth, higher = more signal, called active from +8 up or from −8 down
[4] = budding yeast growth modifiers under rapamycin – strain BY4716, OD600, 96 h, primary screen (AID 1091); note: test concentration not given here; conditions: S. cerevisiae BY4716 + rapamycin, higher = more signal, called active from +8 up or from −8 down
[5] = target: Torsin-1A-interacting protein 2 (Homo sapiens) (UniProt Q8NFQ8); assay: small molecules binding lysate-expressed LULL1 – cell lysate, human LULL1 lysate, 635/667 nm fluorescence, primary screen (AID 1092); conditions: small-molecule microarray, hLULL1 lysate binding, 635 nm fluorescence; higher = more signal;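 note: probe is lysate of COS7 cells overexpressing human LULL1; score merges per-feature 667 nm fluorescence with signal-to-noise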
[6] = optical density change of DRC41 E. coli – strain DRC41, OD650, 24 h, E. coli filamentation project, primary screen (AID 1093);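 note: MC1000 strain lacking acrAB efflux and sulA so SOS filamentation is blocked; test concentration not given here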; conditions: E. coli DRC41 growth, higher = more signal, called active from +8 up or from −8 down
[7] = probe aLefty2 binding to arrayed compounds – biochemical, biotinylated probe, 635/667 nm fluorescence, primary screen (AID 1094); conditions: small-molecule microarray, higher = more signal;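 note: score merges spot fluorescence near 667 nm with spot signal-to-noise ratio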
[8] = test system: Noggin (protein binding on small-molecule microarray); assay: small molecules binding Noggin protein – biochemical, 635/667 nm fluorescence, primary screen (AID 1095); conditions: 635 nm fluorescence, higher = more signal;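 note: score merges 667 nm feature fluorescence with signal to noise over triplicate slides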
[9] = target: Neurogenic locus notch homolog protein 3 (Homo sapiens) (UniProt Q9UM47); assay: small molecules binding NOTCH3 protein – biochemical, 635/667 nm fluorescence, primary screen (AID 1096); conditions: small-molecule microarray, 635 nm fluorescence, higher = more signal
[10] = probe aEGFR binding to arrayed compounds – biochemical, biotinylated probe, 635/667 nm fluorescence, primary screen (AID 1097); conditions: small-molecule microarray, higher = more signal;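 note: probe is a biotinylated anti-EGFR antibody binding compounds printed on slides; score combines fluorescence near 667 nm and signal to noise of each spot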

Torsin-1A-interacting protein 2 (Homo sapiens), sequence (Q8NFQ8 whole entry, looked up): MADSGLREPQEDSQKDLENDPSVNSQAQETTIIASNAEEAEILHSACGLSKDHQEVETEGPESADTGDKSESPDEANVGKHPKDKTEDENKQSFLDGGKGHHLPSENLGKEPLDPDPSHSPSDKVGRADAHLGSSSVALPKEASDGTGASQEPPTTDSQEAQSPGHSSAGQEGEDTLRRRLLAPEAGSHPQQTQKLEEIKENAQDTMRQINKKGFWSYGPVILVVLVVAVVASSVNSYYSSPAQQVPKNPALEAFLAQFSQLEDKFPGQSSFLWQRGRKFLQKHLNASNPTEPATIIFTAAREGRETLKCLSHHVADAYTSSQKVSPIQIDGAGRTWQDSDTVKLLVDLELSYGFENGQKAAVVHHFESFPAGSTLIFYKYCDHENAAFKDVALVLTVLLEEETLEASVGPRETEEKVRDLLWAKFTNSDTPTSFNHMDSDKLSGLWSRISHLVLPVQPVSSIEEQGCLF
Neurogenic locus notch homolog protein 3 (Homo sapiens), sequence (Q9UM47 whole entry, looked up): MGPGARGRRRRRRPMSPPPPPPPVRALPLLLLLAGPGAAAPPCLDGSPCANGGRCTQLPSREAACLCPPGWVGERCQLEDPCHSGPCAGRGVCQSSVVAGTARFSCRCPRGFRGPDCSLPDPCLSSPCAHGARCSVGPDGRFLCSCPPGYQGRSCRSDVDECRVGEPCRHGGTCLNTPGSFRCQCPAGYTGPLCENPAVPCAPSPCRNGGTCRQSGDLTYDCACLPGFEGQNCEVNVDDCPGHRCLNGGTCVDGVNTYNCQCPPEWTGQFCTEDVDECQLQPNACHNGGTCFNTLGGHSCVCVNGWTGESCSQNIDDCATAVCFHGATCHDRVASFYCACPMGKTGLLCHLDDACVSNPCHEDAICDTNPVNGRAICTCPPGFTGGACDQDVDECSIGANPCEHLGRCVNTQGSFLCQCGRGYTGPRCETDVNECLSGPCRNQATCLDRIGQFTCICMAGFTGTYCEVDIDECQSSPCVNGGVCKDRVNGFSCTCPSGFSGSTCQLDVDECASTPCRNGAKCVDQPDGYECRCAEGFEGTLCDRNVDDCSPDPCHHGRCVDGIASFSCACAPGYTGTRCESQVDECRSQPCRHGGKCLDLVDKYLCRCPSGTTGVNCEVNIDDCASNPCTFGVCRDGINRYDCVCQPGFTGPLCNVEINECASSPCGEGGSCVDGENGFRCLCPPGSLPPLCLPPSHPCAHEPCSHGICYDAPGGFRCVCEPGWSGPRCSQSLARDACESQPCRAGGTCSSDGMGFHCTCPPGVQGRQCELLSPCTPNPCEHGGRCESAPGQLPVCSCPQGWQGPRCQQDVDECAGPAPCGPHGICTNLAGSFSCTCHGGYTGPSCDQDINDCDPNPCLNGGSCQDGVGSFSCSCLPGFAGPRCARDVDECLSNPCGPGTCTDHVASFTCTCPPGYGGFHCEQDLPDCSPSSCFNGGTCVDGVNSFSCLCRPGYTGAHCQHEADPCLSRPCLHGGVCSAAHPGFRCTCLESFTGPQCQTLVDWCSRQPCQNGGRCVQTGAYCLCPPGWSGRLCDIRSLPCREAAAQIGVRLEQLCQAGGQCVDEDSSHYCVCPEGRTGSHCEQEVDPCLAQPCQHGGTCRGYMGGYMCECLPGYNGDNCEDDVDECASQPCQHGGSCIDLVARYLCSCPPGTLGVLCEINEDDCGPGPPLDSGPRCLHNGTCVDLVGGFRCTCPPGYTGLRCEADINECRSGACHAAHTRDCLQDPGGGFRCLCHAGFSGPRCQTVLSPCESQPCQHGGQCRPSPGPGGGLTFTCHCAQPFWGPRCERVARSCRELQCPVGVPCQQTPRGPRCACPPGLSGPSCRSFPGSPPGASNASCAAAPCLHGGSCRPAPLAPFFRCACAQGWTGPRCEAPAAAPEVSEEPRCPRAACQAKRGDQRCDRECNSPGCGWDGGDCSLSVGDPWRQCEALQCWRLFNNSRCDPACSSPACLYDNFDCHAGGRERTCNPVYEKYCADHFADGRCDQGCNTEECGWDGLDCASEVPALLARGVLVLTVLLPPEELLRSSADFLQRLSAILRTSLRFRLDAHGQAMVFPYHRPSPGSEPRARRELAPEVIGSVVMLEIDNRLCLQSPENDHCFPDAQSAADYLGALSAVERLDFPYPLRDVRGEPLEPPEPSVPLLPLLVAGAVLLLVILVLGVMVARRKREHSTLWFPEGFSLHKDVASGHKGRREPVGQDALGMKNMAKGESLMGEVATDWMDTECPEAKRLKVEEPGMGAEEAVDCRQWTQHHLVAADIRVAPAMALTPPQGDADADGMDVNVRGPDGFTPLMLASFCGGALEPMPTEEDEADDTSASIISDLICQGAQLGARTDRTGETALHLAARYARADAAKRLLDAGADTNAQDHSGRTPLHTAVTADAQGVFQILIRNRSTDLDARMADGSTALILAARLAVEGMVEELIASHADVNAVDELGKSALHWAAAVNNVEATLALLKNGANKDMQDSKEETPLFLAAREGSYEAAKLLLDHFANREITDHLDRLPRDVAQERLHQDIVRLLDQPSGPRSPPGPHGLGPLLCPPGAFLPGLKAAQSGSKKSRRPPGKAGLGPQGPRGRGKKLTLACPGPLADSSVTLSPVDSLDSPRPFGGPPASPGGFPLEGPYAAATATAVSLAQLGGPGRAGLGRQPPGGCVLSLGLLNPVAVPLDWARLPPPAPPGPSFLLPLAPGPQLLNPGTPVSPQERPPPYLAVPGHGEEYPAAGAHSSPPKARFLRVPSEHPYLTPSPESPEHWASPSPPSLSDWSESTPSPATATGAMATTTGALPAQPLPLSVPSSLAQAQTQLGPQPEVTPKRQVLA

SMILES	composite z-score [1]	z-score [2]	z-score [3]	z-score [4]	composite z-score [5]	z-score [6]	composite z-score [7]	composite z-score [8]	composite z-score [9]	composite z-score [10]
CC(C)=CCCC(C)=CCON=C1C[C@@H](O)[C@@H](O)[C@@H]2[C@@H]3C(=O)N(C(C)(C)C)C(=O)[C@@H]3CC[C@H]12	0.64	0.0423 (inactive)	0.473 (inactive)	-0.656 (inactive)	0.312	0.281 (inactive)	-0.138	0.919	0.539	-0.0466
COC(=O)CC=C[C@@H](C)[C@H](OCc1cccc(-c2ccccc2)c1)C1CCCCC1	-0.526	1.44 (inactive)	-0.915 (inactive)	1.45 (inactive)	-0.311	0.109 (inactive)	-0.321	-0.274	-0.395	-0.27
CCOC(=O)CCN1C(=O)[C@H]2[C@H]3[C@H](O)[C@H](O)CC(=NOCC(C)C)[C@H]3CC[C@H]2C1=O	-0.309	0.199 (inactive)	0.307 (inactive)	0.0797 (inactive)	0.22	0.251 (inactive)	0.096	0.109	-0.0186	-0.15
CON=C[C@@H](NS(=O)(=O)c1ccc(C)cc1)[C@H](C)C=CCC(=O)OC	-0.327	0.903 (inactive)	0.435 (inactive)	0.719 (inactive)	-0.312	0.306 (inactive)	-0.138	0.26	-0.0877	-0.289
C#CCCCON=C1C[C@@H](O)[C@@H](O)[C@@H]2[C@@H]3C(=O)N(CC)C(=O)[C@@H]3CC[C@@H]12	0.677	-0.0246 (inactive)	0.267 (inactive)	1.25 (inactive)	0.187	0.439 (inactive)	-0.0478	0.167	0.426	-0.0972
O=C1[C@H]2[C@H]3[C@H](O)[C@H](O)CC(=NO[C@@H]4O[C@H](CO)[C@@H](O)[C@H](O)[C@H]4O)[C@H]3CC[C@H]2C(=O)N1c1cccc(Oc2ccccc2)c1	0.69	-0.513 (inactive)	0.0816 (inactive)	-0.642 (inactive)	0.543	0.563 (inactive)	-0.253	0.329	0.861	-0.0549
O=c1n(Cc2cc3c(cc2Cl)OCO3)c(=O)n2n1CC[C@@H]1C(=NOCc3ccccc3)[C@H]3O[C@H]3[C@@H](O)[C@@H]12	0.499	-1.97 (inactive)	-1.25 (inactive)	-0.756 (inactive)	-0.056	-0.363 (inactive)	-0.0963	0.498	0.68	-0.0371
CCN1C(=O)[C@@H]2[C@H]3C(=CC[C@@H]2C1=O)C1(OCCCO1)[C@H]1O[C@H]1[C@H]3O	1.44	1.17 (inactive)	-6.63 (inactive)	1.66 (inactive)	0.899	-0.0556 (inactive)	-0.16	0.643	1.07	0.0043
Cn1c(=O)n2n(c1=O)[C@H]1[C@H](O)[C@@H]3O[C@@H]3C(=NOCc3ccccc3)[C@H]1CC2	0.241	0.409 (inactive)	-0.41 (inactive)	-0.115 (inactive)	2.31	0.703 (inactive)	-0.185	-0.173	0.525	-0.118
CC(C)C[C@H](NC(=O)CCC1CC(OC(=O)NCc2cccc3ccccc23)CC2(CCCC(COC(=O)NCc3ccccc3)O2)O1)C(=O)NCC(c1ccccc1)c1ccccc1 (stereo not given in full)	1.56	-0.852 (inactive)	0.333 (inactive)	-0.576 (inactive)	1.97	0.94 (inactive)	-0.166	1.64	1.09	-0.0333
CON=CC[C@@H]1C=C[C@H](OC(C)=O)[C@@H](COC(C)=O)O1	0.0622	0.586 (inactive)	0.141 (inactive)	0.35 (inactive)	0.172	-0.0614 (inactive)	0.253	0.532	-0.0592	-0.184
CCCCC#C[C@@H]1C=C[C@H](OC(C)=O)[C@@H](COC(C)=O)O1	0.59	0.248 (inactive)	-3.45 (inactive)	-1.25 (inactive)	0.456	0.325 (inactive)	-0.116	0.216	0.848	0.0251
CO[C@H]1COC(=O)CC=C[C@H](C)[C@@H](OC)COC(=O)[C@@H](C)COC(=O)CC=C[C@@H]1C	1.48	0.235 (inactive)	-1.41 (inactive)	-0.487 (inactive)	-0.108	-0.176 (inactive)	-0.235	2.04	-0.399	-0.0171
COC(=O)CC=C[C@@H](C)[C@@H](C=NO[C@@H](C)c1cn([C@H](CO)Cc2ccccc2)nn1)NS(=O)(=O)c1ccc(C)cc1	0.526	-2.32 (inactive)	-1.2 (inactive)	-0.88 (inactive)	0.112	0.122 (inactive)	-0.247	0.321	0.381	-0.0398
C[C@@H]1C=CCC(=O)OC[C@H]2O[C@@H](C=C[C@@H]2O)[C@H](C)C=CCC(=O)OC1	1.55	-2.12 (inactive)	-1.24 (inactive)	-0.618 (inactive)	-1.24	-0.293 (inactive)	-0.254	1.86	0.595	-0.0455
CCOC(=O)CCN1C(=O)[C@H]2[C@H]3[C@H](O)[C@H](O)CC(=NOCc4ccccc4)[C@H]3CC[C@H]2C1=O	-0.112	0.819 (inactive)	1.04 (inactive)	0.492 (inactive)	0.374	1.08 (inactive)	0.58	-0.316	-0.665	0.276
COC(=O)CC=C[C@@H](C)[C@@H](C=NO[C@@H](C)c1cc(-c2c(C)cc(C)cc2C)no1)NS(=O)(=O)c1ccc(C)cc1	-0.84	-0.0649 (inactive)	0.679 (inactive)	0.905 (inactive)	-0.227	-0.881 (inactive)	0.0221	-2.2	-2.03	-0.224
CC(C)=CCCC(C)=CCON=C1C[C@@H](O)[C@@H](O)[C@@H]2[C@@H]3C(=O)N(Cc4ccccc4)C(=O)[C@@H]3CC[C@H]12	1.06	-0.574 (inactive)	-1.58 (inactive)	-1.29 (inactive)	1.94	-0.128 (inactive)	-0.236	0.608	0.811	-0.034
